Our source for the inhibition values is PubChem BioAssay AID720530 (The Scripps Research Institute Molecular Screening Center, 2013).

Molecules are shown by their SMILES. Screen size: about 1,000 compounds; about 260 (26%) were called active. The list is a sample of the results. A number with no mark means an inactive call. Cut-off read from the data, not from the text of the source: active = inhibition above about 21%; inactive = the rest.

E3 ubiquitin-protein ligase UHRF1 (Homo sapiens), sequence (Q96T88 whole entry, looked up, the tested form may be a part): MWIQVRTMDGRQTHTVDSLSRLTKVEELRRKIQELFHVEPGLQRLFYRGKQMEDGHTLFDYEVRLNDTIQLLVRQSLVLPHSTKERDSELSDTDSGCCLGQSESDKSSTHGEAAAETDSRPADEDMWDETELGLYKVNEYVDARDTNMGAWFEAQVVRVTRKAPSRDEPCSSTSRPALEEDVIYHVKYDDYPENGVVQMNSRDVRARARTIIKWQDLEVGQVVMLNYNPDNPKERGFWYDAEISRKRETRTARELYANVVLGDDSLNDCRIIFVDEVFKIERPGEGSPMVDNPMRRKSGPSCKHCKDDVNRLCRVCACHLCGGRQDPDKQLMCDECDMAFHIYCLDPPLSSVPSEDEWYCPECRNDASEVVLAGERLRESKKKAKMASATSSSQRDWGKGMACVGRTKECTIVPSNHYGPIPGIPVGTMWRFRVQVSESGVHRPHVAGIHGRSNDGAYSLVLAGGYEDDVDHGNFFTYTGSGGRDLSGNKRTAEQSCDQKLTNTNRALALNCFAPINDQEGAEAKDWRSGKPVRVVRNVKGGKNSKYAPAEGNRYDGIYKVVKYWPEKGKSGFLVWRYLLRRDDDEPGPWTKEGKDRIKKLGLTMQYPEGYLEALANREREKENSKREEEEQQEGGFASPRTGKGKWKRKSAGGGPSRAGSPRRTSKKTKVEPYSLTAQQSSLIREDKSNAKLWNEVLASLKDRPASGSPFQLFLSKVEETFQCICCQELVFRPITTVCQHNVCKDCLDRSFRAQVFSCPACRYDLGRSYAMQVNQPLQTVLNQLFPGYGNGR

The test has as its target E3 ubiquitin-protein ligase UHRF1 (Homo sapiens) (UniProt Q96T88). Put plainly: blockers of UHRF1 binding to methyl-oligo – biochemical, TR-FRET, human UHRF1, counter-screen for MBD2 inhibitor project (AID 720530).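 Note: UHRF1 SRA domain binding a labeled hemimethylated CpG hairpin DNA; 0% = vehicle only and 100% = reference inhibitor with vehicle.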 Conditions: UHRF1 binding to methylated oligonucleotide, at 4.4 µM, hits give high values. For orientation: TR-FRET usually uses a lanthanide donor and a delayed reading to cut background.
By inhibition is commonly meant the percentage by which the read-out fell short of the control. `COc1ccc(N2C(=O)/C(=C/c3ccco3)C(=O)NC2=S)cc1`: the inhibition is 97.2% (active).
Consider `Cc1cc(/C=C2/C(=O)NC(=O)N(Cc3ccco3)C2=O)c(C)n1-c1ccc(C(=O)O)cc1`, for which the inhibition is 15.7%.
Take `O=C1NC(=O)N(Cc2ccco2)C(=O)/C1=C\c1ccc(-c2ccc(F)cc2)o1`: the inhibition is 12.8%.
